Records with an inconclusive call do not appear. Calls of active or inactive are those of the source. Rule for the calls, unless noted: active = hit-call score of the fitted dose curve at least 0.9, where 1 is the maximum; inconclusive = response in the unintended direction; inactive = score below 0.9.
Key:
[1] = molecular target: human Retinoid X Receptor beta (RXRb), RXRB (gene 6257) (UniProt P28702); experiment: ATG_RXRb_TRANS: Attagene TRANS-FACTORIAL HepG2 Assay for human Retinoid X Receptor beta (RXRb) (AID 2283013)
How it was run: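 Multiplexed TRANS reporter assay in HepG2; 24 h dosing; reporter mRNA by RT-PCR/CE fluorescence; gain-of-signal relative to DMSO.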

[2] = molecular target: human Thyroid Receptor alpha (THRa1), THRA (gene 7067) (UniProt P10827); experiment: ATG_THRa1_TRANS: Attagene TRANS-FACTORIAL HepG2 Assay for human Thyroid Receptor alpha (THRa1) (AID 2283014)
How it was run: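 Transient HepG2 transfection, NR-Gal4 chimera driving GAL4-UAS reporters; 24 h compound exposure; total RNA, oligo(dT) RT, PCR, fluorescent primer extension, capillary electrophoresis. Upward direction vs DMSO control.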

[3] = molecular target: Retinoic acid receptor RXR-alpha (Homo sapiens) (UniProt P19793); experiment: ATG_RXRa_TRANS: Attagene TRANS-FACTORIAL HepG2 Assay for human Retinoid X Receptor alpha (RXRa) (AID 2283012)
How it was run: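 Cells (HepG2) carried transiently transfected GAL4-responsive reporter units. Following a 24 h chemical incubation, reporter mRNA induction was read via RT-PCR fragment analysis; DMSO served as negative control and baseline.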

[4] = read-out: E-selectin (Homo sapiens) (UniProt P16581); experiment: BSK_3C_Eselectin: BioMAP Diversity Plus: 3C Assay for Eselectin Biomarker Activity (AID 2283015; active = hit-call score of the fitted dose curve at least 0.9, where 1 is the maximum; inactive = score below 0.9;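 note: cell surface E-selectin protein quantified by ELISA 24 h after dosing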); conditions: primary human endothelial cells (HUVEC); actives raise or lower the signal
How it was run: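 HUVEC, 3C stimulation; compound exposure 24 h; E-selectin by ELISA; gain- or loss-of-signal fitted bidirectionally vs DMSO baseline.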

[5] = read-out: Interleukin-1 alpha (IL1a), IL1A (gene 3552); experiment: BSK_BE3C_IL1a: BioMAP Diversity Plus: BE3C Assay for Interleukin-1 alpha (IL1a) Biomarker Activity (AID 2283016; active = hit-call score of the fitted dose curve at least 0.9, where 1 is the maximum; inactive = score below 0.9); conditions: primary human bronchial epithelial cells; actives raise or lower the signal
How it was run: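 Cultures of primary human bronchial epithelial cells receive test chemical. After 24 h, IL-1a is quantified by ELISA, while parallel wells are fixed in TCA and SRB-stained for total protein. Changes in either direction are fitted relative to DMSO.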

[6] = read-out: Monocyte Chemoattractant Protein-1 (MCP1), CCL2 (gene 6347); experiment: BSK_3C_MCP1: BioMAP Diversity Plus: 3C Assay for Monocyte Chemoattractant Protein-1 (MCP1) Biomarker Activity (AID 2283017; active = hit-call score of the fitted dose curve at least 0.9, where 1 is the maximum; inactive = score below 0.9); conditions: primary human endothelial cells (HUVEC); actives raise or lower the signal
How it was run: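 HUVEC, 3C system; 24 h chemical exposure; MCP-1 by ELISA; bidirectional curve fit vs DMSO baseline.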

[7] = read-out: Monocyte Chemoattractant Protein-1 (MCP1), CCL2 (gene 6347); experiment: BSK_4H_MCP1: BioMAP Diversity Plus: 4H Assay for Monocyte Chemoattractant Protein-1 (MCP1) Biomarker Activity (AID 2283018; active = hit-call score of the fitted dose curve at least 0.9, where 1 is the maximum; inactive = score below 0.9); conditions: primary human endothelial cells (HUVEC); actives raise or lower the signal
How it was run: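 Readout: MCP-1 ELISA on compound-treated HUVEC, sampled 24 h post-dosing. Baseline and negative control DMSO; bidirectional fit. Overt toxicity checked alongside by sulforhodamine B protein staining at time of biomarker measurement.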

[8] = read-out: Human Leukocyte Antigen - DR isotype (HLADR), HLA-DRA (gene 3122); experiment: BSK_3C_HLADR: BioMAP Diversity Plus: 3C Assay for Human Leukocyte Antigen - DR isotype (HLADR) Biomarker Activity (AID 2283019; active = hit-call score of the fitted dose curve at least 0.9, where 1 is the maximum; inactive = score below 0.9;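 note: ELISA of cell-surface HLA-DR on HUVEC 24 h after dosing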); conditions: primary human endothelial cells (HUVEC); actives raise or lower the signal
How it was run: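 HUVEC, 3C stimulation, 24 h post-dose; HLA-DR by ELISA; bidirectional curve fit vs DMSO baseline; gain or loss of signal scored.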

[9] = read-out: Interleukin-8 (IL8), CXCL8 (gene 3576); experiment: BSK_3C_IL8: BioMAP Diversity Plus: 3C Assay for Interleukin-8 (IL8) Biomarker Activity (AID 2283020; active = hit-call score of the fitted dose curve at least 0.9, where 1 is the maximum; inactive = score below 0.9); conditions: primary human endothelial cells (HUVEC); actives raise or lower the signal
How it was run: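 Human vascular endothelial cells (umbilical vein) in the 3C system; IL-8 level detected by ELISA at 24 h post-dose, with DMSO as baseline.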

[10] = read-out: Monokine induced gamma interferon (MIG), CXCL9 (gene 4283); experiment: BSK_3C_MIG: BioMAP Diversity Plus: 3C Assay for Monokine induced gamma interferon (MIG) Biomarker Activity (AID 2283021; active = hit-call score of the fitted dose curve at least 0.9, where 1 is the maximum; inactive = score below 0.9); conditions: primary human endothelial cells (HUVEC); actives raise or lower the signal
How it was run: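 After 24 h of treatment, human umbilical vein endothelial cultures (3C system) had their MIG biomarker level determined by ELISA, with DMSO serving as negative control.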

human Retinoid X Receptor beta (RXRb), RXRB (gene 6257), sequence (P28702 whole entry, looked up): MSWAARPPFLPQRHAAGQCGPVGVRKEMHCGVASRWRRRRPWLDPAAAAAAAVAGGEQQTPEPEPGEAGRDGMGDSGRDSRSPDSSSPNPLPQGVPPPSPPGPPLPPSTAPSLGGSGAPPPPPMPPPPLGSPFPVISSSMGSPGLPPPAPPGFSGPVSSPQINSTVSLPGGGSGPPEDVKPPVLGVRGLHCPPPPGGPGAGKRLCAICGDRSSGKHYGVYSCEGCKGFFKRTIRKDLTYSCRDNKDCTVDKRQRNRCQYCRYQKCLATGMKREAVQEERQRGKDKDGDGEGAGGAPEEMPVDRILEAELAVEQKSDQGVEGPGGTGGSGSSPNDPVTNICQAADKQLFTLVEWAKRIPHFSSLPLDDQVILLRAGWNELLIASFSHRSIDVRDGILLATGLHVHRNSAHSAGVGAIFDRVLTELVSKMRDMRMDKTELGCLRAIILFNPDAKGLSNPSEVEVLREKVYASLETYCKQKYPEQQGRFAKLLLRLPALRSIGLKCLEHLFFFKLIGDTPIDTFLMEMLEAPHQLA
human Thyroid Receptor alpha (THRa1), THRA (gene 7067), sequence (P10827 whole entry, looked up, the tested form may be a part): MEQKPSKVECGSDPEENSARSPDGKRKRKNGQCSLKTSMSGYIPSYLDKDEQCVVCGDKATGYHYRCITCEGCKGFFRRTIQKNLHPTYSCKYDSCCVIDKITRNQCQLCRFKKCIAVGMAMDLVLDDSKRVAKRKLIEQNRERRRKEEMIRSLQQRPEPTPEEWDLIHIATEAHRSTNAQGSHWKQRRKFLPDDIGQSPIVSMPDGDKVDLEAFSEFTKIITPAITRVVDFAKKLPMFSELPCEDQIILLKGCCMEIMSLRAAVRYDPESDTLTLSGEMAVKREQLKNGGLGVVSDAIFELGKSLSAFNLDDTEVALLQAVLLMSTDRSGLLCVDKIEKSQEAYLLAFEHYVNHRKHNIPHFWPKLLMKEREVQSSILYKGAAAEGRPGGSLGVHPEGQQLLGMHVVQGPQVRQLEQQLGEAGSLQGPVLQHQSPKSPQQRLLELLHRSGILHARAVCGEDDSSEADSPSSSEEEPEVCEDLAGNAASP
Retinoic acid receptor RXR-alpha (Homo sapiens), sequence (P19793 whole entry, looked up, the tested form may be a part): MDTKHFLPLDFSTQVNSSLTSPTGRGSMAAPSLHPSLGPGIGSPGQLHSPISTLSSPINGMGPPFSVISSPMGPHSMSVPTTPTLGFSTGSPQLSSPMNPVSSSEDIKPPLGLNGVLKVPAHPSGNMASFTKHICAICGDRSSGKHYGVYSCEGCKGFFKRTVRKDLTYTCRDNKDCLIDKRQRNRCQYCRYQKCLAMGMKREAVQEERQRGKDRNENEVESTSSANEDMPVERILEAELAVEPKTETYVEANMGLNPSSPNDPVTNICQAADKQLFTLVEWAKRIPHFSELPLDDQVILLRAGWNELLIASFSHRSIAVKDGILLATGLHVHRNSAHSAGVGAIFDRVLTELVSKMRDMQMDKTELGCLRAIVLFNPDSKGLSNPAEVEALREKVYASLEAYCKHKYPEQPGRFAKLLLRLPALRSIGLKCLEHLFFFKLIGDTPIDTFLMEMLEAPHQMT
E-selectin (Homo sapiens), sequence (P16581 whole entry, looked up): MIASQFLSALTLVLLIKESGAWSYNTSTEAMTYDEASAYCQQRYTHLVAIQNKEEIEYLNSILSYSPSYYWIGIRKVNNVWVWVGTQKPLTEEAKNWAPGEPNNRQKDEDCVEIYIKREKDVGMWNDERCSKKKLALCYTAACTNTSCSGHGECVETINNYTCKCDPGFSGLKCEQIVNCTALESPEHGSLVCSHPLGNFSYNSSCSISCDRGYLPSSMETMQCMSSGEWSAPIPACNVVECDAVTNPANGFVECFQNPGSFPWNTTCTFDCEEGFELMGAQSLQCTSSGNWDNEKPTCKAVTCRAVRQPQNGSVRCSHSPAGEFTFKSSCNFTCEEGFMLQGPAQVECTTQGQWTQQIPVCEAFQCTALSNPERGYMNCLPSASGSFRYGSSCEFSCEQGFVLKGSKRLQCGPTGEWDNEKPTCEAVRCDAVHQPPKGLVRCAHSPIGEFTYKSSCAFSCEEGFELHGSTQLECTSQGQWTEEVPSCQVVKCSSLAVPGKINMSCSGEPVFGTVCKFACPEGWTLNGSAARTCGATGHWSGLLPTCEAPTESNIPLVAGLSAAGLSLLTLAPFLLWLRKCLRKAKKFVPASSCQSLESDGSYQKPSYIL

OCC(CO)(CO)COCC(CO)(CO)CO
outcome [1]: inactive

CCCCCC(CO)CCC (stereo not drawn)
outcome [1]: inactive | outcome [2]: inactive

CC(=O)C(=O)O
outcome [1]: inactive

CCCCCCCCCCCCCCCC(=O)O
outcome [1]: inactive

C=C[Si](OCC)(OCC)OCC
outcome [3]: inactive | outcome [4]: inactive | outcome [5]: inactive | outcome [6]: inactive | outcome [7]: inactive | outcome [8]: inactive | outcome [9]: inactive | outcome [10]: inactive

Clc1sc(Cl)c(Cl)c1Cl
outcome [1]: inactive

CCCC(C)C=O (stereo not drawn)
outcome [1]: inactive

CC(C)(C)c1n[nH]c(=S)n(N)c1=O
outcome [1]: inactive | outcome [2]: inactive

CCCCCCCCCCCCN(CCCCCCCCCCCC)CCCCCCCCCCCC
outcome [1]: inactive | outcome [2]: inactive

CC(C)(C)C(=O)c1ccccc1
outcome [1]: inactive | outcome [2]: inactive

O=C1CCCCCCCCCCOCCCCO1
outcome [1]: inactive | outcome [2]: inactive

Cc1ccc2sc3cccc(C)c3c2c1
outcome [1]: inactive | outcome [2]: inactive

ClCCCl
outcome [1]: inactive

CCCCNC(=O)NS(=O)(=O)c1ccc(C)cc1
outcome [1]: inactive | outcome [2]: inactive

CCCCCCCCCCCCCOS(=O)(=O)O
AC50 [1]: 12.9 µM (active)

Sc1nc(S)nc(S)n1
outcome [1]: inactive

CCCCCCCCCCCCSC
AC50 [1]: 100 µM (active) | outcome [2]: inactive

CC(C)OP(=O)(CP(=O)(OC(C)C)OC(C)C)OC(C)C
outcome [1]: inactive | outcome [2]: inactive

CCCC[n+]1ccccc1
outcome [1]: inactive

NCCCN1CCOCC1
outcome [1]: inactive | outcome [2]: inactive

CCCCCCCCCCCCN
outcome [1]: inactive

CC(=O)C=CC1=C(C)CCCC1(C)C
AC50 [1]: 43.9 µM (active)

CC(=O)Nc1ccccc1O
outcome [3]: inactive | outcome [4]: inactive | outcome [5]: inactive | outcome [6]: inactive | outcome [7]: inactive | outcome [8]: inactive | outcome [9]: inactive | outcome [10]: inactive

O=C1c2ccccc2C(=O)N1SC1CCCCC1
AC50 [1]: 44.4 µM (active)
